Only some compounds are listed: those with a hit (about 7.1% of all), similar ones and a draw of the others.
SW480 rerep: A quantitative high throughput screen for small molecules that induce DNA re-replication in SW480 colon adenocarcinoma cells | SW480 DNA re-replication, Hoechst DNA content imaging, 48 h | Potency, µM (top dose mostly 46.1 µM), for inactives: top-dose re-replication activation, hits mostly activators | 340,000 tested, 1.8% active | AID 624297, 2012; also: % of control where 0% means no effect; nearly all actives have a fitted effect of over 55% in size
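Hoechst fluorescence of nuclei (405 nm excitation, 500-530 nm emission) measured by plate-scanning imager after 48 hr compound exposure at 37 C; re-replication scored as increased number of nuclei with elevated intensity.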
MCF10A rerep: A quantitative high throughput screen for small molecules that induce DNA re-replication in MCF 10a normal breast cells. Potency, µM (titrated, usually from 46.1 µM), without a hit: at the top dose activity, positive = re-replication, usual class: activators. 350,000 tested, 2.9% active. AID 624296, 2012. MCF 10A DNA re-replication, Hoechst nuclear intensity, 48 h; also: % of control where 0% means no effect; nearly all actives have a fitted effect of over 50% in size
p53 reactivator: qHTS assay for re-activators of p53 using a Luc reporter. 320,000 tested, 0.063% active. Potency, µM (top dose mostly 92.2 µM), without a hit: at the top dose activity change, positive = activation, most hits filed as activators. AID 504706, 2011. H1299 p53-A138V BP100-luciferase reporter, luminescence, 24 h; also: % of control where 0% means no effect; nearly all actives have a fitted effect of over 45% in size
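H1299 (p53-null), stable ts p53-A138V + BP100-Luc; 1000 cells/well, Opti-MEM/10% FBS; cpd 4 pt, 1:5; 24 h, 37 deg C, 5% CO2; detection reagent 10 min RT; luminescence.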
ELG1 DNA repair: qHTS screen for small molecules that inhibit ELG1-dependent DNA repair in human embryonic kidney (HEK293T) cells expressing luciferase-tagged ELG1 | HEK293T ELG1-luciferase reporter, luminescence, 16 h; DNA damage induced by 5-fluorouridine | Potency, µM (highest dose often 46.1 µM), for inactives: at the top dose activity change, negative = inhibition, most hits filed as inhibitors | 330,000 tested, 2.3% active; also: % is scaled to controls: 0 for no effect and ±100 for the full control effect; nearly all actives have a fitted effect of over 55% in size
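Reporter activity after DNA damage by 5-fluorouridine is monitored. Compound-treated cells incubate 16 hr at 37 °C, then ONE-Glo is added for 30 min before luminescence reading.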
ELG1 genotoxic: qHTS screen for small molecules that induce genotoxicity in human embryonic kidney (HEK293T) cells expressing luciferase-tagged ELG1 | 330,000 tested, 1.3% active | HEK293T ELG1-luciferase reporter, luminescence, 16 h | Potency, µM (titrated, usually from 46 µM), inactives show at the highest dose activity change, positive = activation, usual class: activators | AID 504466, 2011; also: % of control where 0% means no effect; nearly all actives have a fitted effect of over 60% in size
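Reporter readout depends on ELG1 protein level, which increases with genetic stress. After 16 hr compound exposure at 37 °C, luciferase activity was quantified using ONE-Glo.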
AT treatment: qHTS Assay for Identifying a Potential Treatment of Ataxia-Telangiectasia; F2112 A-T fibroblasts, KAP-1 phosphorylation AlphaLISA; neocarzinostatin DNA damage 30 min before lysis; Potency, µM (highest dose often 57.5 µM), without a hit: at the top dose activation, most hits filed as activators; 320,000 tested, 0.19% active; also: % of control where 0% means no effect; nearly all actives have a fitted effect of over 45% in size
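hTERT-immortalized A-T patient fibroblasts (F2112), 500 cells/well in OPTI-MEM, 1% FBS, got compounds for 60 min, then NCS for 30 min at 37C. Lysates were then assayed for phospho-KAP-1 by AlphaLISA (anti-pKAP1 donor, anti-KAP1 acceptor beads), 6 hr at 25C.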
* hit, by the source's call; [ ] = another dose, or the depositor's remark. Calls follow the shape of the dose curve; as a rule, active = well fitted curve in the direction sought with a large enough effect; inconclusive = small, poorly fitted or top-dose-only effect, or another doubt; inactive = no such curve, though single readings can be large; an effect the other way counts as inactive or inconclusive. Potency is read from the fitted curve at half-maximal effect.

Screening O=C(CCNS(=O)(=O)c1ccc(OC(F)(F)F)cc1)NCCc1c[nH]c2ccccc12 returned SW480 rerep -10.4%, MCF10A rerep inconclusive, p53 reactivator 4.9%, ELG1 DNA repair -11.3%, ELG1 genotoxic -6.8% and AT treatment -5.5%.
For O=C(NC(=S)Nc1ccccc1C(F)(F)F)c1ccccc1F the results were SW480 rerep -3.2%, MCF10A rerep 10.3µM*, p53 reactivator -7.5%, ELG1 DNA repair -14.3%, ELG1 genotoxic 5.4% and AT treatment 2.4%.
For COc1cc(C(=O)NC2CCN(C)CC2)ccc1Nc1ncc2c(n1)N(Cc1ccccc1)CCC(=O)N2C the results were SW480 rerep inconclusive and MCF10A rerep 23.1µM*.
`CC(C)(C)c1ccc(NC(=O)C2=CN3CCS(=O)(=O)N=C3C=C2)cc1` gave SW480 rerep inconclusive, MCF10A rerep 9.7%, p53 reactivator -4.2%, ELG1 DNA repair 15.6%, ELG1 genotoxic -0.3% and AT treatment -13.5%.
`COc1ccc(OC)c(C(=O)c2ccc(C(=O)c3cc(OC)ccc3OC)cc2)c1` gave SW480 rerep -0.8%, MCF10A rerep -13.9%, p53 reactivator -2.0%, ELG1 DNA repair inconclusive, ELG1 genotoxic -20.8% and AT treatment -1.8%.
Screening CN(C(=O)c1cc(C(=O)N(C)c2ccccc2)cc([N+](=O)[O-])c1)c1ccccc1 returned SW480 rerep -4.2%, MCF10A rerep 11.7%, p53 reactivator 12.9%, ELG1 DNA repair inconclusive, ELG1 genotoxic -10.3% and AT treatment 39.8µM*.
COc1ccc(CCNC(=O)c2cc3c(=O)n4cccc(C)c4nc3n(CC3CCCO3)c2=N)cc1 (configuration not stated) was read as SW480 rerep 8.2µM*, MCF10A rerep 9.2µM*, p53 reactivator 0.9%, ELG1 DNA repair inconclusive, ELG1 genotoxic -8.5% and AT treatment -5.4%.
COc1ccc2c(c1OC)C(=O)N1N=C(c3ccccc3)CC21 (configuration not stated) was read as SW480 rerep -1.1%[9.22 µM], MCF10A rerep 1.3%, p53 reactivator 11.9%, ELG1 DNA repair inconclusive, ELG1 genotoxic -2.1% and AT treatment -2.3%.
For CCNC(=O)COC(=O)c1ccc(-c2nc3ccccc3s2)s1 the results were SW480 rerep inconclusive, MCF10A rerep -5.1%, p53 reactivator -7.1%, ELG1 DNA repair inconclusive, ELG1 genotoxic inconclusive and AT treatment -5.3%.
CCC(CO)Oc1cc(NCc2ccncc2)c2ncn(C(C)C)c2c1 (configuration not stated) was read as SW480 rerep 3.0%, MCF10A rerep 18.0%, p53 reactivator -1.6%, ELG1 DNA repair 7.8%, ELG1 genotoxic 0.4% and AT treatment -1.7%.
Screening N#CC1(c2ccc(NC(=O)c3ccccc3F)cc2)CCCC1 returned SW480 rerep 2.0%, MCF10A rerep 14.1%, p53 reactivator inconclusive, ELG1 DNA repair inconclusive, ELG1 genotoxic 1.84µM* and AT treatment 1.6%.
Screening COc1ccc(-c2csc(NC(=O)c3ccccc3NS(=O)(=O)c3ccc(C)cc3)n2)cc1 returned SW480 rerep 2.1%, MCF10A rerep inconclusive, ELG1 DNA repair 13µM*, ELG1 genotoxic -15.9% and AT treatment -4.5%.
Screening Cc1nc(NC(=O)/C=C/c2ccccc2)sc1C(=O)Nc1ccccc1 returned SW480 rerep inconclusive, MCF10A rerep 20.6µM*, p53 reactivator -4.2%, ELG1 DNA repair -0.3%, ELG1 genotoxic 10.0% and AT treatment 7.2%.
Screening COc1ccccc1NC(CC(=O)c1ccccc1)C(=O)OCC(=O)c1ccc(Br)cc1 (configuration not stated) returned SW480 rerep -5.1%, MCF10A rerep 8.6%, p53 reactivator inconclusive, ELG1 DNA repair inconclusive, ELG1 genotoxic 2.06µM* and AT treatment -8.9%.
`COc1ccc(NS(=O)(=O)c2ccc(-c3coc(C)n3)cc2)cc1OC` gave SW480 rerep 14.8%, MCF10A rerep 5.6%, p53 reactivator -0.1%, ELG1 DNA repair 0.411µM*, ELG1 genotoxic 11.9% and AT treatment 2.4%.
Screening CC1=C(C)C(O)N(Cc2ccccc2)C1=O (configuration not stated) returned SW480 rerep -4.0%, MCF10A rerep -7.3%, p53 reactivator 22.0%, ELG1 DNA repair 8.6%, ELG1 genotoxic 4.3% and AT treatment 31.4%.
For Cc1cc2c(cc1C)NC(CC(=O)NCc1ccccc1)C(=O)N2 (configuration not stated) the results were SW480 rerep inconclusive, MCF10A rerep 14.1µM*, p53 reactivator inconclusive, ELG1 DNA repair inconclusive, ELG1 genotoxic 15.9% and AT treatment 5.7%.
For O=C(Nc1nc2cc3c(cc2s1)OCCO3)c1cccc(N2C(=O)CCC2=O)c1 the results were SW480 rerep 3.5%, MCF10A rerep inconclusive, p53 reactivator 1.1%, ELG1 DNA repair inconclusive, ELG1 genotoxic 8.6% and AT treatment 5.2%.
`COc1ccc2c(C#CCCO)c(-c3ccc(S(C)(=O)=O)cc3)sc2c1` gave SW480 rerep inconclusive, MCF10A rerep 20.6µM*, p53 reactivator -3.8%, ELG1 DNA repair -20.8%, ELG1 genotoxic 3.9% and AT treatment inconclusive.
For COc1ccc(CCNC(=O)c2c(C)nn(CC(C)C)c2Cl)cc1 the results were SW480 rerep -2.9%, MCF10A rerep 3.1%, p53 reactivator 7.5%, ELG1 DNA repair -3.6%, ELG1 genotoxic -11.4% and AT treatment -2.0%.
Screening COC(=O)NC(=C(Cl)Cl)S(=O)(=O)c1ccccc1 returned SW480 rerep inconclusive and MCF10A rerep 7.31µM*.
Screening COc1ccccc1NC(=S)N(Cc1ccco1)Cc1cc2cccc(C)c2[nH]c1=O returned SW480 rerep -2.3%, MCF10A rerep 12.7%, p53 reactivator -4.1%, ELG1 DNA repair 16.4µM*, ELG1 genotoxic -6.5% and AT treatment 5.8%.
For COc1ccccc1N1CCN(C(=O)c2cccc(S(=O)(=O)NCc3cccnc3)c2)CC1 the results were SW480 rerep -6.6%, MCF10A rerep 17.8%, p53 reactivator -3.9%, ELG1 DNA repair inconclusive, ELG1 genotoxic -6.2% and AT treatment -4.1%.

Bioassay records from PubChem BioAssay.
